From PubChem BioAssay
This is a sample that favours compounds with a hit; in the whole collection about 12% have one here.
RORgamma inh: blocks mouse ROR gamma transcriptional activity | 310,000 compounds, 5.4% hits | AID 2551 | Drosophila S2 Gal4-RORgamma UAS-luciferase reporter, 20 h | Potency, µM (top dose mostly 53.6 µM), without a hit: at the top dose activity change, negative = inhibition, most hits filed as inhibitors | P51450; further: nearly all actives have a fitted effect of over 60% in size
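Luminescence from a UAS-regulated Photinus luciferase reporter in stably transfected Drosophila Schneider cells is measured; decreased signal marks ROR gamma inhibition. Fusion expression is induced by 700 uM copper sulfate for 20 hr.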
Sfp inh: Sfp phosphopantetheinyl transferase inhibition; AID 1490; Biochemical Sfp PPTase activity, qHTS; Q9F4F7; 310,000 compounds, 3.5% hits; Potency, µM, for the others: largest response in the series, negative = inhibition, actives largely listed as inhibitors;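 further: the enzyme is Sfp with the accession as filed and its product quenches rhodamine fluorescence; 0% = enzyme reaction without inhibitor and -100% = no enzyme wells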
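Reaction rates are the 30-min fluorescence difference (ex 525, em 598 nm) in wells containing 15 nM Sfp, 5 uM rhodamine-CoA and 12.5 uM BHQ-2-YbbR at pH 7.6 with 10 mM MgCl2.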
PLK1 PBD block: PLK1 (human) polo-box domain binding inhibition; Plk1 PBD binding of FITC phosphopeptide, fluorescence polarization; Potency, µM, inactives show max response, negative = inhibition, actives largely listed as inhibitors; 360,000 compounds, 2.8% hits; AID 720504; further: series mostly up to about 57 µM; nearly all actives have a fitted effect of over 65% in size
VP16 counter: inhibits Gal4-VP16 luciferase reporter, ROR gamma counter-screen. Drosophila S2 Gal4-VP16 UAS-luciferase, luminescence, 20 h. AID 2546. Potency, µM (titrated, usually from 53.6 µM), inactives show at the top dose activity, negative = inhibition, hits mostly inhibitors. 310,000 compounds, 3.5% hits;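 further: Gal4-VP16 expression switched on by copper sulfate through the metallothionein promoter; nearly all actives have a fitted effect of over 50% in size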
ALDH1A1 inh: ALDH1A1 (human) enzyme inhibition | 220,000 compounds, 7.3% hits | Potency, µM (titrated, usually from 75.3 µM), for inactives: at the highest dose activity, negative = inhibition, actives largely listed as inhibitors | AID 1030 | Purified ALDH1A1, NADH fluorescence, propionaldehyde substrate; active means well fitted inhibition curve with a large enough effect, not every such curve was filed as active; inconclusive means small, poorly fitted or top-dose-only effect, or another doubt; inactive means no such curve, though single readings can be large or run the other way;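 further: plate controls were no enzyme wells and a reference inhibitor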
Target sequence (P00352 whole entry, looked up): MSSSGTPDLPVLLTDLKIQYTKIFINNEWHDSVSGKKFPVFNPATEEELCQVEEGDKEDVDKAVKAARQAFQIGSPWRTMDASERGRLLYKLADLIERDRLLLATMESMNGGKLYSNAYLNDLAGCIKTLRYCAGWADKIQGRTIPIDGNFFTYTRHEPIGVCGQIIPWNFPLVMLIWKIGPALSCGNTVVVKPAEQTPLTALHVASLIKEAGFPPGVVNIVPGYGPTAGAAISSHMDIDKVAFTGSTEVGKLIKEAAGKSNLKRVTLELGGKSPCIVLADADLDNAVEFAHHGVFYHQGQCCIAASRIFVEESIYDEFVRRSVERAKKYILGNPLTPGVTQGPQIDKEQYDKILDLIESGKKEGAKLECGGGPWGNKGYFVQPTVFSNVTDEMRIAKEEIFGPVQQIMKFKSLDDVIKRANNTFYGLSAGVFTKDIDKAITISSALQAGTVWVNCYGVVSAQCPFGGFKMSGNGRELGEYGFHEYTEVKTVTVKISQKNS
The depositor's hits bear a star; ? = inconclusive; nt = no result given; [ ] = another dose, or the depositor's remark. Unless noted, the call rests on the fitted dose curve; in most records, active means well fitted curve in the direction sought with a large enough effect; inconclusive means small, poorly fitted or top-dose-only effect, or another doubt; inactive means no such curve, though single readings can be large; an effect the other way counts as inactive or inconclusive. Unless noted, on the % scale 0 is the no-effect control and ±100 the full control effect; potency means the concentration at half of the fitted maximal effect.

SMILES	RORgamma inh	Sfp inh	PLK1 PBD block	VP16 counter	ALDH1A1 inh
O=C(NN=C1C2CC3CC(C2)CC1C3)c1cccc(S(=O)(=O)N2CCOCC2)c1	-7%[10 µM]	12%	2%	-2%	?
COCOCCn1cc(CN2CCS(=O)(=O)N(Cc3ccc(-c4cccc(CO)c4)cc3)C(C)C2=O)nn1 (centres undefined)	nt	nt	8%	nt	nt
CCCCc1ccc(NC(=S)N2CCN(C)CC2)cc1	11µM*	4%	-7%	?	nt
Cc1ccc(NC(=O)COCC(=O)Nc2ccc(C)cc2)cc1	19%	3%	-13%	2%	nt
O=C(Nc1cccc(Br)c1)c1cccc(OC(=S)N2CCOCC2)c1	?	11%	-9%	-11%	nt
O=C(N/N=C/c1ccc([N+](=O)[O-])s1)c1ccccc1Br	1.8µM*	1%	-4%	6.3µM*	?
C[C@H]1C[C@]2(O[C@@H]2C)C(=O)O[C@@H]2CCN(C)C/C=C(/COC(=O)[C@]1(C)O)C2=O	13%	15%	nt	6%	6%
CCCCC[C@H](O)/C=C/C=C/C=C/[C@H](O)C/C=C\CCCC(=O)O	7%	4%	nt	0%	4%
C=CCNC1=C(Cl)C(=O)c2ccccc2C1=O	13µM*	-10%	-7%	?	?
CCC(N)(C(=O)O)c1ccc(C(=O)O)cc1 (centres undefined)	nt	79µM*	nt	nt	2%
O=C1CSC2(C(=O)N3CCCc4cccc2c43)N1c1cccc(C(F)(F)F)c1 (centres undefined)	14%	10%	-9%	11%	?
CCCN(CCC)c1nc(-c2ccccn2)nc2ccccc12	3.5µM*	-11%	1%	5µM*	nt
COCCCNC(=S)NNC(=S)Nc1cccc(Cl)c1	-29%	22µM*	-29%	6%	4.5µM*
COc1ccc(C(C)(O)c2nc(-c3cccc(C(C)C)c3)cs2)cc1 (centres undefined)	nt	nt	-12%	nt	nt
CCOc1ccc(N)c(SSc2cc(OCC)ccc2N)c1	7.9µM*	2.8µM*	1.7µM*	6.3µM*	nt
Cc1ccc(C2(C)NC(=O)N(CC(=O)Nc3cc(S(=O)(=O)N(C)C)ccc3C)C2=O)cc1 (centres undefined)	14%	-10%	-17%	1%	nt
COCCn1nnnc1CN(CCc1ccc(OC)c(OC)c1)Cc1cc2ccc(C)cc2[nH]c1=O	-2%	?	-5%	-5%	11µM*
CCCn1c(C)nc2c(NCCCN3CCCCC3C)nc(C)nc21 (centres undefined)	2%	21%	nt	-2%	5%
COc1ccc(C(=O)N2CCN(Cc3ccccc3[N+](=O)[O-])CC2)cc1	25%	-26%	-5%	10%	nt
NCCCC[C@H](NC(=O)[C@@H]1CCCN1C(=O)[C@H](CO)NC(=O)[C@H](CC(=O)O)NC(=O)CNC(=O)[C@H](CCCN=C(N)N)NC(=O)CN)C(=O)O	-2%	-23%	nt	-7%	nt
CC(C)c1nnc(NC(=O)c2ccc3ccccc3c2)s1	?	-14%	-6%	?	nt
CCC1CC=CC2C1C(=O)N(Cc1ccccc1)C2c1cccc([N+](=O)[O-])c1 (centres undefined)	?	-26%	nt	?	nt
O=C(NNC(=O)c1ccccc1OCc1ccccc1Cl)c1csc(N2CCOCC2)n1	13µM*	0%	-12%	?	nt
c1ccc(CN2c3ccccc3-c3nc4ccccc4n3C2c2ccccn2)cc1 (centres undefined)	16µM*	-12%	0%	-29%	?
O=C(CSc1n[nH]c(-c2ccccc2O)n1)N1CCCc2ccccc21	11µM*	7%	-6%	14%	2%
SMILES	RORgamma inh	Sfp inh	PLK1 PBD block	VP16 counter	ALDH1A1 inh
CN(c1ccccc1)c1nc(N2CCCC2)nc(-n2ccnc2)n1	4.5µM*	-13%	-1%	11µM*	6%
CCOc1ncccc1C(=O)Nc1ccc(Cl)c(S(=O)(=O)N2CCCC2)c1	24%	6%	-12%	-5%	4.5µM*
Cc1cc(NNC(=O)Nc2cccc(Cl)c2)nc2c1c(C)nn2C	?	?	nt	11µM*	nt
Cc1cc(Cl)ccc1OCc1nc(-c2ccc(O)cc2)n[nH]1	?	15%	2%	4.5µM*	-7%
O=c1c(-c2ccc(F)cc2)nc2cnc(N3CCOCC3)nc2n1Cc1ccc(F)cc1	-15%	-7%	nt	4%	?
CC1(C)CC(=O)C=C(c2ccc(COC(=O)C3CC3)cc2)C1=O	nt	nt	-4%	nt	nt
CC1C(=O)N(Cc2cn(CCC3OCCO3)nn2)CCS(=O)(=O)N1Cc1ccc(-c2ccc(Cl)cc2)cc1 (centres undefined)	nt	nt	-3%	nt	nt
CC1=CC2=NC(=O)CC(C)(C(=O)N(CC(=O)NC3CCCC3)c3cc(C)cc(C)c3)N2C=C1 (centres undefined)	3%	2%	27µM*	2%	3%
